# Data published in the supplement of paper PMC8728848.
# Only a selection was taken, and the strongest signals are over-represented in it overall.
# Experiments:
# Assay in all cases: glycan array binding signal (z-score within array); higher = stronger binding
# Settings in all cases: glycan notation: IUPAC condensed, linker removed
# [1] = molecular target: Fuc(a1-2)Gal(b1-3)GlcNAc(b1-3)[Gal(b1-4)GlcNAc(b1-6)]Gal(b1-4)Glc
# Procedure, shortened: (§1)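 From the Consortium for Functional Glycomics database, 3228 arrays were curated, keeping only those whose protein sequence was available. Binding is given as a within-array Z-score averaged across arrays sharing a protein sequence and across linkers. Negative Z-scores can be read as non-binding.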
# [2] = molecular target: Fuc(a1-2)Gal(b1-3)GlcNAc(b1-3)[Neu5Ac(a2-6)Gal(b1-4)GlcNAc(b1-6)]Gal(b1-4)Glc
# Procedure, shortened: as §1
# Fuc(a1-2)Gal(b1-4)Glc = molecular target: Fuc(a1-2)Gal(b1-4)Glc
# Procedure, shortened: as §1
# [3] = molecular target: Fuc(a1-2)Gal(b1-4)GlcNAc(b1-3)Gal(b1-4)GlcNAc(b1-3)Gal(b1-4)GlcNAc
# Procedure, shortened: as §1
# Fuc(a1-2)[Gal(a1-3)]Gal = molecular target: Fuc(a1-2)[Gal(a1-3)]Gal
# Procedure, shortened: as §1
# [4] = molecular target: Fuc(a1-2)[Gal(a1-3)]Gal(b1-3)GlcNAc(b1-6)GalNAc
# Procedure, shortened: as §1
# [5] = molecular target: Fuc(a1-2)[Gal(a1-3)]Gal(b1-4)GlcNAc(b1-6)GalNAc
# Procedure, shortened: as §1
# [6] = molecular target: Fuc(a1-2)[GalNAc(a1-3)]Gal(b1-3)GlcNAc(b1-2)Man(a1-3)[Fuc(a1-2)[GalNAc(a1-3)]Gal(b1-3)GlcNAc(b1-2)Man(a1-6)]Man(b1-4)GlcNAc(b1-4)[Fuc(a1-6)]GlcNAc
# Procedure, shortened: as §1
# [7] = molecular target: Fuc(a1-2)[GalNAc(a1-3)]Gal(b1-4)GlcNAc(b1-3)[Fuc(a1-2)[GalNAc(a1-3)]Gal(b1-4)GlcNAc(b1-6)]GalNAc
# Procedure, shortened: as §1
# [8] = molecular target: Fuc(a1-3)[GalNAc(b1-4)]GlcNAc
# Procedure, shortened: as §1
# Fuc(a1-4)GlcNAc = molecular target: Fuc(a1-4)GlcNAc
# Procedure, shortened: as §1
# Gal(a1-3)Gal(b1-4)GlcNAc = molecular target: Gal(a1-3)Gal(b1-4)GlcNAc
# Procedure, shortened: as §1
# [9] = molecular target: Gal(a1-3)[Gal(a1-4)]Gal(b1-4)GlcNAc
# Procedure, shortened: as §1
# [10] = molecular target: Gal(b1-3)GlcNAc(b1-3)Gal(b1-4)Glc
# Procedure, shortened: as §1
# [11] = molecular target: Gal(b1-3)GlcNAc(b1-3)Gal(b1-4)[Fuc(a1-3)]GlcNAc
# Procedure, shortened: as §1
# [12] = molecular target: Gal(b1-3)[Fuc(a1-4)]GlcNAc(b1-2)Man
# Procedure, shortened: as §1
# [13] = molecular target: Gal(b1-3)[GlcNAc(b1-6)]GalNAc
# Procedure, shortened: as §1
# [14] = molecular target: Gal(b1-4)GalNAc(a1-3)[Fuc(a1-2)]Gal(b1-4)GlcNAc
# Procedure, shortened: as §1
# [15] = molecular target: Gal(b1-4)GlcNAc(b1-2)Man(a1-3)[GlcNAc(b1-4)][Gal(b1-4)GlcNAc(b1-2)Man(a1-6)]Man(b1-4)GlcNAc(b1-4)GlcNAc
# Procedure, shortened: as §1
# [16] = molecular target: Gal(b1-4)GlcNAc(b1-3)Gal(b1-4)GlcNAc(b1-3)Gal(b1-4)GlcNAc(b1-3)Gal(b1-4)GlcNAc(b1-3)Gal(b1-4)GlcNAc(b1-2)[Gal(b1-4)GlcNAc(b1-3)Gal(b1-4)GlcNAc(b1-3)Gal(b1-4)GlcNAc(b1-3)Gal(b1-4)GlcNAc(b1-3)Gal(b1-4)GlcNAc(b1-6)]Man(a1-6)[Gal(b1-4)GlcNAc(b1-3)Gal(b1-4)GlcNAc(b1-3)Gal(b1-4)GlcNAc(b1-3)Gal(b1-4)GlcNAc(b1-3)Gal(b1-4)GlcNAc(b1-2)Man(a1-3)]Man(b1-4)GlcNAc(b1-4)[Fuc(a1-6)]GlcNAc
# Procedure, shortened: as §1
# [17] = molecular target: Gal(b1-4)GlcNAc(b1-3)Gal(b1-4)GlcNAc(b1-6)[Gal(b1-3)]GalNAc
# Procedure, shortened: as §1
# Gal3S4S(b1-4)GlcNAc = molecular target: Gal3S4S(b1-4)GlcNAc
# Procedure, shortened: as §1
# Gal3S6S(b1-4)GlcNAc = molecular target: Gal3S6S(b1-4)GlcNAc
# Procedure, shortened: as §1
# Gal4S(b1-4)GlcNAc = molecular target: Gal4S(b1-4)GlcNAc
# Procedure, shortened: as §1
# [18] = molecular target: GalNAc3S(b1-4)[Fuc(a1-3)]GlcNAc
# Procedure, shortened: as §1
# [19] = molecular target: GlcNAc(b1-2)[GlcNAc(b1-4)]Man(a1-3)[GlcNAc(b1-2)Man(a1-6)]Man(b1-4)GlcNAc(b1-4)GlcNAc
# Procedure, shortened: as §1
# [20] = molecular target: GlcNAc(b1-2)[GlcNAc(b1-4)]Man(a1-3)[GlcNAc(b1-4)][GlcNAc(b1-2)Man(a1-6)]Man(b1-4)GlcNAc(b1-4)GlcNAc
# Procedure, shortened: as §1
# [21] = molecular target: GlcNAc(b1-2)[GlcNAc(b1-4)]Man(a1-3)[GlcNAc(b1-4)][GlcNAc(b1-2)[GlcNAc(b1-6)]Man(a1-6)]Man(b1-4)GlcNAc(b1-4)GlcNAc
# Procedure, shortened: as §1
# [22] = molecular target: GlcNAc(b1-2)[GlcNAc(b1-4)]Man(a1-3)[GlcNAc(b1-4)][GlcNAc(b1-2)[GlcNAc(b1-6)]Man(a1-6)]Man(b1-4)GlcNAc(b1-4)[Fuc(a1-6)]GlcNAc
# Procedure, shortened: as §1
# [23] = molecular target: GlcNAc(b1-3)Gal(b1-4)GlcNAc(b1-2)[GlcNAc(b1-3)Gal(b1-4)GlcNAc(b1-6)]Man(a1-6)[GlcNAc(b1-3)Gal(b1-4)GlcNAc(b1-2)Man(a1-3)]Man(b1-4)GlcNAc(b1-4)GlcNAc
# Procedure, shortened: as §1
# [24] = molecular target: GlcNAc(b1-3)Gal(b1-4)GlcNAc(b1-3)Gal(b1-4)GlcNAc(b1-2)[GlcNAc(b1-3)Gal(b1-4)GlcNAc(b1-3)Gal(b1-4)GlcNAc(b1-6)]Man(a1-6)[GlcNAc(b1-3)Gal(b1-4)GlcNAc(b1-3)Gal(b1-4)GlcNAc(b1-2)Man(a1-3)]Man(b1-4)GlcNAc(b1-4)[Fuc(a1-6)]GlcNAc
# Procedure, shortened: as §1
# [25] = molecular target: GlcNAc(b1-4)GlcNAc(b1-4)GlcNAc
# Procedure, shortened: as §1
# [26] = molecular target: Kdn(a2-3)Gal(b1-4)[Fuc(a1-3)]GlcNAc
# Procedure, shortened: as §1
# [27] = molecular target: Man(a1-2)Man(a1-6)[Man(a1-3)]Man(a1-6)[Man(a1-2)Man(a1-2)Man(a1-3)]Man
# Procedure, shortened: as §1
# [28] = molecular target: Man(a1-3)[Man(a1-6)]Man(a1-6)[Man(a1-3)]Man
# Procedure, shortened: as §1
# [29] = molecular target: Neu5Ac(a2-3)Gal(b1-3)GlcNAc(b1-3)GalNAc
# Procedure, shortened: as §1
# [30] = molecular target: Neu5Ac(a2-3)Gal(b1-3)[Fuc(a1-4)]GlcNAc(b1-3)Gal(b1-3)[Fuc(a1-4)]GlcNAc
# Procedure, shortened: as §1
# [31] = molecular target: Neu5Ac(a2-3)Gal(b1-4)GlcNAc(b1-2)[Neu5Ac(a2-3)Gal(b1-4)GlcNAc(b1-4)]Man(a1-3)[GlcNAc(b1-4)][Neu5Ac(a2-3)Gal(b1-4)GlcNAc(b1-2)[Neu5Ac(a2-3)Gal(b1-4)GlcNAc(b1-6)]Man(a1-6)]Man(b1-4)GlcNAc(b1-4)GlcNAc
# Procedure, shortened: as §1
# [32] = molecular target: Neu5Ac(a2-3)Gal(b1-4)[Fuc(a1-3)]GlcNAc(b1-3)GalNAc
# Procedure, shortened: as §1
# Neu5Ac(a2-3)GalNAc = molecular target: Neu5Ac(a2-3)GalNAc
# Procedure, shortened: as §1
# [33] = molecular target: Neu5Ac(a2-3)[GalNAc(b1-4)]Gal(b1-4)Glc
# Procedure, shortened: as §1
# [34] = molecular target: Neu5Ac(a2-6)Gal(b1-4)GlcNAc(b1-2)Man(a1-3)[GlcNAc(b1-4)][Neu5Ac(a2-6)Gal(b1-4)GlcNAc(b1-2)Man(a1-6)]Man(b1-4)GlcNAc(b1-4)GlcNAc
# Procedure, shortened: as §1
# [35] = molecular target: Neu5Ac(a2-6)Gal(b1-4)GlcNAc(b1-2)[Neu5Ac(a2-6)Gal(b1-4)GlcNAc(b1-4)]Man(a1-3)[GlcNAc(b1-4)][Neu5Ac(a2-6)Gal(b1-4)GlcNAc(b1-4)Man(a1-6)]Man(b1-4)GlcNAc(b1-4)GlcNAc
# Procedure, shortened: as §1
# [36] = molecular target: Neu5Ac(a2-6)Gal(b1-4)GlcNAc(b1-3)Gal(b1-4)GlcNAc(b1-2)Man(a1-3)[Neu5Ac(a2-6)Gal(b1-4)GlcNAc(b1-3)Gal(b1-4)GlcNAc(b1-2)Man(a1-6)]GalNAc
# Procedure, shortened: as §1
# [37] = molecular target: Neu5Ac(a2-6)Gal(b1-4)GlcNAc(b1-3)Gal(b1-4)GlcNAc(b1-3)Gal(b1-4)GlcNAc
# Procedure, shortened: as §1
# [38] = molecular target: Neu5Ac(a2-6)Gal(b1-4)GlcNAc(b1-3)GalNAc
# Procedure, shortened: as §1
# [39] = molecular target: Neu5Ac(b2-6)Gal(b1-4)GlcNAc
# Procedure, shortened: as §1
binder,measurement,setting,value
SP8524D-bot-399-27-399 (Bacteroides ovatus) (protein) DAKYDTLDTHAYIEEALSSTSQKVTVQATGESFTTLNVHLSNLSSTDNHYKLVTDQSVLDTYNHINGTGYIMLPKDYYTLPETITVKAGQYAADALSIALKAFSQEMMKSGESYALPVKLVLQDGSISPMENTGTFVILAESIIEFSAPMFVGAPSLKANKFTESPETYSQYTIEVRFQVANTADRDRAVFKNGGDDANFILLRFEDPQSDNENYKAHSLVQIVGRNRLYLNPSNSFKPNEWQHLALVCDGSNYRLYINGVDSGVLSIPTGATTFSDVNWFCLGDDSYSRWGNCKILMSEARIWSVVRSASQIQNNMTQVSPKSVGLEAYWRFNEGQGNVFEDATGKGHTLTTSATPTWIDGILSTDKSTEWK,glycan array binding signal (z-score),[1],-0.119
same,glycan array binding signal (z-score),[2],-0.348
same,glycan array binding signal (z-score),Fuc(a1-2)Gal(b1-4)Glc,-0.082
same,glycan array binding signal (z-score),[3],-0.049
same,glycan array binding signal (z-score),Fuc(a1-2)[Gal(a1-3)]Gal,1.34
same,glycan array binding signal (z-score),[4],-0.387
same,glycan array binding signal (z-score),[5],-0.255
same,glycan array binding signal (z-score),[6],-0.246
same,glycan array binding signal (z-score),[7],-0.238
same,glycan array binding signal (z-score),[8],1.02
same,glycan array binding signal (z-score),Fuc(a1-4)GlcNAc,6.02
same,glycan array binding signal (z-score),Gal(a1-3)Gal(b1-4)GlcNAc,-0.463
same,glycan array binding signal (z-score),[9],3.56
same,glycan array binding signal (z-score),[10],-0.359
same,glycan array binding signal (z-score),[11],-0.174
same,glycan array binding signal (z-score),[12],0.35
same,glycan array binding signal (z-score),[13],-0.01
same,glycan array binding signal (z-score),[14],0.229
same,glycan array binding signal (z-score),[15],-0.382
same,glycan array binding signal (z-score),[16],1.02
same,glycan array binding signal (z-score),[17],0.317
same,glycan array binding signal (z-score),Gal3S4S(b1-4)GlcNAc,-0.075
same,glycan array binding signal (z-score),Gal3S6S(b1-4)GlcNAc,0.506
same,glycan array binding signal (z-score),Gal4S(b1-4)GlcNAc,0.045
same,glycan array binding signal (z-score),[18],0.563
same,glycan array binding signal (z-score),[19],16.1
same,glycan array binding signal (z-score),[20],8.43
same,glycan array binding signal (z-score),[21],12.1
same,glycan array binding signal (z-score),[22],2.04
same,glycan array binding signal (z-score),[23],0.455
same,glycan array binding signal (z-score),[24],1.11
same,glycan array binding signal (z-score),[25],-0.187
same,glycan array binding signal (z-score),[26],0.119
same,glycan array binding signal (z-score),[27],-0.455
same,glycan array binding signal (z-score),[28],0.159
same,glycan array binding signal (z-score),[29],-0.628
same,glycan array binding signal (z-score),[30],0.014
same,glycan array binding signal (z-score),[31],-0.648
same,glycan array binding signal (z-score),[32],0.96
same,glycan array binding signal (z-score),Neu5Ac(a2-3)GalNAc,-0.038
same,glycan array binding signal (z-score),[33],0
same,glycan array binding signal (z-score),[34],0.589
same,glycan array binding signal (z-score),[35],0.44
same,glycan array binding signal (z-score),[36],0.437
same,glycan array binding signal (z-score),[37],-0.075
same,glycan array binding signal (z-score),[38],-0.138
same,glycan array binding signal (z-score),[39],-0.048
